Experimental data taken from PubChem BioAssay (NCI).
The panel holds about 83,000 compounds, 20% with a hit somewhere; the sample as a whole holds those more often.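 96-well plates, one dose, 48 hours. Percent growth reported; active if below 10.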 Values without a mark were called inactive. Calls of active or inactive are those of the source.

Key:
Assay in all cases: NCI-60 one-dose screen, 48 h (100 = growth as untreated, 0 = no growth, -100 = all killed)
NCI-H226 lung = conditions: 10 µM unless noted
NCI-H322M lung = conditions: 10 µM unless noted
HOP-62 NSCLC = conditions: 10 µM unless noted
NCI-H460 lung = conditions: 10 µM unless noted
HOP-92 NSCLC = conditions: 10 µM
NCI-H522 lung = conditions: 10 µM unless noted
A549/ATCC NSCLC = conditions: 10 µM unless noted
786-0 renal = conditions: 10 µM unless noted
COLO 205 colon = conditions: 10 µM unless noted
DU-145 prostate = conditions: 10 µM unless noted
K-562 leukemia = conditions: 10 µM unless noted
MALME-3M melanoma = conditions: 10 µM unless noted
MDA-MB-231 breast = conditions: 10 µM unless noted
SF-268 CNS = conditions: 10 µM unless noted
SF-295 CNS = conditions: 10 µM unless noted
SF-539 CNS = conditions: 10 µM unless noted
UACC-257 melanoma = conditions: 10 µM unless noted
RXF 393 renal = conditions: 10 µM unless noted
NCI-H23 lung = conditions: 10 µM unless noted
M14 melanoma = conditions: 10 µM unless noted

Row | SMILES | growth (NCI-H226 lung) [%] | growth (NCI-H322M lung) [%] | growth (HOP-62 NSCLC) [%] | growth (NCI-H460 lung) | growth (HOP-92 NSCLC) | growth (NCI-H522 lung) | growth (A549/ATCC NSCLC) [%] | growth (786-0 renal) | growth (COLO 205 colon) [%] | growth (DU-145 prostate) | growth (K-562 leukemia) | growth (MALME-3M melanoma) [%] | growth (MDA-MB-231 breast) [%] | growth (SF-268 CNS) [%] | growth (SF-295 CNS) [%] | growth (SF-539 CNS) | growth (UACC-257 melanoma) | growth (RXF 393 renal) [%] | growth (NCI-H23 lung) [%] | growth (M14 melanoma)
1 | COc1ccc(COc2ccc(/C=C3\C(=O)Nc4ccccc43)cc2OC)cc1 | 103 | 106 | 100 | 103% | 101% | 93.4% | 109 | 105% | 123 | 109% | 101% | 99.7 | 99.9 | 103 | 103 | 95.9% | 116% | – | – | –
2 | O=C1CCCc2nc(Nc3ccc(S(=O)(=O)Nc4ccc([N+](=O)[O-])cc4)cc3)ncc21 | 109 | 106 | 111 | 103% | 121% | 87.7% | – | 99.9% | 121 | 105% | 92.2% | 107 | 99.6 | 96.2 | 101 | 92.8% | 102% | 103 | – | –
3 | COc1ccc(NC(=O)CSc2nnc(-c3ccc4nc(-c5ccc(OC)c(OC)c5)[nH]c4c3)o2)cc1OC | 93.1 | 89.4 | 98.8 | 102% | 85.6% | 95.1% | 101 | 105% | 113 | 91.3% | 108% | 83.3 | 93.5 | 93.3 | 107 | 93.3% | 106% | – | – | –
4 | COc1cc2nc(Cl)nc(Nc3cccc(C4=Nc5c(N)nc(N)nc5NC(c5ccc6c(c5)OCO6)C4)c3)c2cc1OC (stereo unspecified) | 85.3 | – | 40.7 | 55.5% | – | 74.1% | 86.1 | 61.8% | 89.1 | 81.4% | 4.53% (active) | – | 79.9 | 75.6 | 37.7 | 86.5% | 105% | 56.1 | 78.7 | 89.7%
5 | CCCC(=O)NC(c1cccnc1)c1cc(C(C)(C)C)c2cccnc2c1O (stereo unspecified) | 12.7 | 33.6 | 25.9 | 3.55% (active) | 50.5% | 7.22% (active) | 18.2 | 2.54% (active) | 20.3 | 31.8% | 12.5% | 25 | 34.6 | 24.2 | 17 | 13.4% | 4.98% (active) | 53.6 | – | 3.19% (active)
6 | NC(N)=Nc1ccc(Oc2cccc(NC(N)=Nc3ccc(Cl)c(C(F)(F)F)c3)c2)cc1 | 73 | 64.6 | 60.4 | 26.8% | 19.2% | 39.6% | 47.1 | 81% | 24.3 | 75.2% | 31.7% | 61.8 | 61.3 | 21.9 | 58.3 | 49.3% | 57% | – | – | –
7 | CC(=O)O[C@@H]1C(=O)N(c2cnccn2)[C@H]1c1ccccc1[N+](=O)[O-] | 39.3 | 36.6 | 41.5 | -5.1% (active) | 9.48% (active) | -45.7% (active) | 14.4 | 14.7% | 20.9 | 2.33% (active) | 9.97% (active) | 51.8 | 22.4 | 19.4 | 23.9 | -32.5% (active) | 44.7% | 62.9 | – | -2.82% (active)
8 | C#CCOc1ccc(/C=N\Nc2nc(-c3ccc(C)cc3)cs2)cc1OC | 86.8 | 92.2 | 98.5 | 95.5% | 73.3% | 74.5% | 88.6 | 99.2% | 94.6 | 85.3% | 69.6% | 116 | 88.6 | 102 | 92.4 | 96.4% | 93.3% | – | – | –
9 | CC(=O)N1C(=S)NC(=O)C1CC(C)C (stereo unspecified) | 100 | – | – | 106% | 98.9% | 94.9% | 101 | 97.6% | 110 | 110% | 106% | 102 | 103 | 102 | 102 | 102% | 104% | – | 106 | –
